Several values for one entry are separate records, joined by “and”; a condition that tells them apart may be missing. Equal entries are not always repeated. Records with an inconclusive call do not appear. Activity calls are given as the source filed them. The call rests on the fitted dose curve; in most records, active means well fitted curve in the direction sought with a large enough effect; inconclusive means small, poorly fitted or top-dose-only effect, or another doubt; inactive means no such curve, though single readings can be large; an effect the other way counts as inactive or inconclusive.
Assays:
HEK293 = assay: Cytotoxic Profiling of Annotated Libraries Using Quantitative High-Throughput Screening (AID 1296008); settings: Five cell lines viability, CellTiter-Glo ATP luminescence, 48-72 h; max response: stronger effect = lower value; further: nearly all actives have a fitted effect of over 60% in size
How it was run: (§1)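 Cells exposed to compounds for 48 or 72 hr at 37 degrees Celsius. Viability read as ATP-coupled luminescence with CellTiter-Glo after 10 min at room temperature.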

HaCat [1] = assay: as above; settings: Five cell lines viability, CellTiter-Glo ATP luminescence, 48-72 h; max response: stronger effect = lower value
How it was run: as §1

KB-3-1 = assay: as above; settings: Five cell lines viability, CellTiter-Glo ATP luminescence, 48-72 h; max response: stronger effect = lower value
How it was run: as §1

MCC-26 = assay: qHTS assay to identify novel small-molecules to repurpose for Merkel cell carcinoma treatment (AID 1296009); settings: MCC and control cell lines, CellTiter-Glo viability, 72 h; series mostly up to 46 µM; further: nearly all actives have a fitted effect of over 60% in size
How it was run: (§2)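 Dose-response viability screen; 72 hr exposure at 37 degree celsius; CellTiter-Glo added, 10 min room temperature, luminescence read; RLUs scaled between no-cell and DMSO wells.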

MKL-1 = assay: as above; settings: MCC and control cell lines, CellTiter-Glo viability, 72 h; series mostly up to 46 µM
How it was run: as §2

MKL-2 = assay: as above; settings: MCC and control cell lines, CellTiter-Glo viability, 72 h; series mostly up to 46 µM
How it was run: as §2

UISO = assay: as above; settings: MCC and control cell lines, CellTiter-Glo viability, 72 h; series mostly up to 46 µM
How it was run: as §2

WaGa = assay: as above; settings: MCC and control cell lines, CellTiter-Glo viability, 72 h; series mostly up to 46 µM
How it was run: as §2

NIH3T3 [2] = assay: Cytotoxic Profiling of Annotated Libraries Using Quantitative High-Throughput Screening (AID 1296008); settings: Five cell lines viability, CellTiter-Glo ATP luminescence, 48-72 h; max response: stronger effect = lower value; further: nearly all actives have a fitted effect of over 60% in size
How it was run: as §1

MCC-13 = assay: qHTS assay to identify novel small-molecules to repurpose for Merkel cell carcinoma treatment (AID 1296009); settings: MCC and control cell lines, CellTiter-Glo viability, 72 h; series mostly up to 46 µM; further: nearly all actives have a fitted effect of over 60% in size
How it was run: as §2

CRL-7250 = normal cell line; assay: Cytotoxic Profiling of Annotated Libraries Using Quantitative High-Throughput Screening (AID 1296008); settings: Five cell lines viability, CellTiter-Glo ATP luminescence, 48-72 h; max response: stronger effect = lower value; further: nearly all actives have a fitted effect of over 60% in size
How it was run: as §1

NIH3T3 [3] = assay: qHTS assay to identify novel small-molecules to repurpose for Merkel cell carcinoma treatment (AID 1296009); settings: MCC and control cell lines, CellTiter-Glo viability, 72 h; series mostly up to 44.8 µM; further: nearly all actives have a fitted effect of over 60% in size
How it was run: as §2

C33A = assay: Primary qHTS to identify gynecologic anti-cancer compounds using libraries of approved drugs and bioactive compounds (AID 1345084); settings: Gynecologic cancer cell panel viability, ATPlite luminescence, 48 h; series mostly up to 57.5 µM; further: nearly all actives have a fitted effect of over 55% in size
How it was run: (§3)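 Luminescence from the ATPlite ATP-monitoring reagent indicates viable cell number; lower signal means cytotoxicity. Cells received compound 16 h after seeding and were exposed for 48 h across five concentrations.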

CAOV3 = assay: as above; settings: Gynecologic cancer cell panel viability, ATPlite luminescence, 48 h; series mostly up to 57.5 µM
How it was run: as §3

CASKI = assay: as above; settings: Gynecologic cancer cell panel viability, ATPlite luminescence, 48 h; series mostly up to 57.5 µM
How it was run: as §3

HACAT [4] = assay: qHTS assay to identify novel small-molecules to repurpose for Merkel cell carcinoma treatment (AID 1296009); settings: MCC and control cell lines, CellTiter-Glo viability, 72 h; at 44.8 µM (top of the series) unless noted; further: nearly all actives have a fitted effect of over 60% in size
How it was run: as §2
On the % scale 0 is the no-effect control and ±100 the full control effect; potency means the concentration at half of the fitted maximal effect.

C[C@H]1[C@H](O)O[C@@H]2O[C@@]3(C)CC[C@@H]4[C@H](C)CC[C@@H]1[C@@]24OO3
inactive: max response (HaCat [1]) -7.84% | Potency (MCC-26)
active: Potency (HEK293) 3.32 µM | Potency (KB-3-1) 20.9 µM | Potency (MKL-1) 16.6 µM | Potency (MKL-2) 10.5 µM | Potency (UISO) 2.96 µM | Potency (WaGa) 9.35 µM

CCN(CC)CCCCNc1nc2cc(Cl)c(Cl)cc2nc1-c1ccc(-c2cccs2)s1
active: Potency (HEK293) 29.6 µM | Potency (KB-3-1) 13.2 µM | Potency (MKL-1) 23.5 µM | Potency (MKL-2) 14.8 µM
inactive: Potency (MCC-26)

OCCn1cc(-c2ccc3c(c2)CCC3=NO)c(-c2ccncc2)n1
inactive: max response (HEK293) 2.25% | max response (HaCat [1]) 1.64% | max response (KB-3-1) -5.13% | max response (NIH3T3 [2]) -8.29% | Potency (MCC-13) | Potency (MCC-26) | Potency (MKL-1) | Potency (MKL-2) | Potency (UISO) | Potency (WaGa)

CN1N=C(N)c2cn([C@@H]3O[C@H](COP(=O)(O)O)[C@@H](O)[C@@H]3O)c3ncnc1c23
inactive: Potency (MCC-26)
active: Potency (CRL-7250) 1.32 µM | Potency (KB-3-1) 3.72 µM | Potency (NIH3T3 [2]) 0.418 µM | Potency (MKL-1) 5.9 µM | Potency (MKL-2) 5.9 µM | Potency (UISO) 0.469 µM | Potency (WaGa) 0.0372 µM

NC1(C(=O)N[C@@H](CCO)c2ccc(Cl)cc2)CCN(c2ncnc3[nH]ccc23)CC1
active: Potency (HEK293) 469 nM and 517 nM | Potency (C33A) 2.51 µM
inactive: max response (HaCat [1]) -16.7% | max response (KB-3-1) -18% and -7.12% | max response (NIH3T3 [2]) -1.34% | outcome (NIH3T3 [2]) | Potency (MCC-13) | Potency (MCC-26) | Potency (MKL-1) | Potency (NIH3T3 [3])

CC(C)C[C@@H](C(=O)N[C@H](C(=O)OC1CCCC1)c1ccccc1)[C@H](O)C(=O)NO
active: Potency (HEK293) 18.7 µM | Potency (MKL-2) 23.5 µM | Potency (WaGa) 7.43 µM
inactive: Potency (MCC-13) | Potency (MCC-26) | Potency (MKL-1)

COc1ccc2cc1Oc1ccc(cc1)C[C@H]1c3cc(c(OC)cc3CCN1C)Oc1c(OC)c(OC)cc3c1[C@H](C2)N(C)CC3
inactive: max response (NIH3T3 [2]) -30.2% | Potency (MCC-13) | Potency (MCC-26)
active: Potency (HEK293) 11.8 µM

CC(C)(C)c1nc(-c2cccc(NS(=O)(=O)c3c(F)cccc3F)c2F)c(-c2ccnc(N)n2)s1
inactive: max response (HEK293) -10.3% | max response (HaCat [1]) -2.38% | max response (KB-3-1) -15.7% and -13.9% | max response (NIH3T3 [2]) -11.1% and -2.7% | Potency (MCC-13) | Potency (MCC-26) | Potency (MKL-1) | Potency (MKL-2) | Potency (UISO) | Potency (WaGa) | Potency (CAOV3) | Potency (CASKI)

Nc1ccn([C@@H]2O[C@H](CO)[C@@H](O)[C@H]2O)c(=O)n1
inactive: max response (HEK293) -76.5% | Potency (MKL-2)
active: Potency (HaCat [1]) 29.6 µM | Potency (NIH3T3 [2]) 0.526 µM | Potency (MKL-1) 9.35 µM | Potency (WaGa) 0.132 µM

CC(C)(C)c1[nH]cnc1C=c1[nH]c(=O)c(=Cc2ccccc2)[nH]c1=O
inactive: max response (NIH3T3 [2]) -78.6% | Potency (MKL-1)
active: Potency (CRL-7250) 0.0038 µM | Potency (KB-3-1) 2.41e-05 µM | Potency (MCC-13) 0.0076 µM | Potency (MKL-2) 0.0605 µM | Potency (UISO) 0.0121 µM

CNC1CCC(N(Cc2cccc(-c3ccncc3)c2)C(=O)c2sc3ccccc3c2Cl)CC1 (stereo not given)
inactive: Potency (MCC-13) | Potency (MCC-26)
active: Potency (HEK293) 8.33 µM and 7.31 µM | Potency (MKL-2) 16.6 µM | Potency (CASKI) 22.4 µM

NC(=O)c1nnn(Cc2cc(Cl)c(C(=O)c3ccc(Cl)cc3)c(Cl)c2)c1N
inactive: max response (HaCat [1]) -5.54% | max response (KB-3-1) -25.7% | Potency (MCC-13) | Potency (MCC-26) | Potency (MKL-1) | Potency (MKL-2) | Potency (UISO) | Potency (WaGa)
active: Potency (HEK293) 20.9 µM

CC(C)C[C@H](NC(=O)c1cc2ccccc2s1)C(=O)N1CCN(C(=O)[C@H](CO)NS(=O)(=O)c2ccc(Cl)cc2Cl)CC1
active: Potency (HEK293) 18.7 µM
inactive: max response (HaCat [1]) -15.5% | max response (NIH3T3 [2]) -5.73% | Potency (MCC-13) | Potency (MCC-26) | Potency (MKL-1) | Potency (MKL-2) | Potency (WaGa)

CNC(=O)c1cc(Oc2ccc(NC(=O)Nc3ccc(Cl)c(C(F)(F)F)c3)c(F)c2)ccn1
active: Potency (HEK293) 7.43 µM | Potency (MKL-2) 16.6 µM | Potency (UISO) 5.9 µM | Potency (WaGa) 18.7 µM
inactive: outcome (HaCat [1]) | max response (KB-3-1) 1.15% | max response (NIH3T3 [2]) -27% | outcome (HACAT [4]) | Potency (MCC-26) | Potency (CAOV3) | Potency (CASKI)

CCCC1OC2C[C@@H]3[C@H]4CCC5=CC(=O)C=C[C@]5(C)[C@H]4C(O)C[C@]3(C)[C@]2(C(=O)CO)O1 (stereo not given in full)
inactive: max response (CRL-7250) -14.4% | max response (KB-3-1) -2.26% | max response (NIH3T3 [2]) -21.2% | Potency (MCC-13) | Potency (MCC-26) | Potency (MKL-1) | Potency (UISO) | Potency (WaGa)

O=C(Nc1ccc(OC(F)(F)F)cc1)c1sccc1NCc1ccnc2ccccc12
inactive: outcome (HaCat [1]) | outcome (HACAT [4]) | Potency (MCC-13) | Potency (MCC-26) | Potency (C33A) | Potency (CAOV3) | Potency (CASKI)
active: Potency (HEK293) 8.33 µM and 20.6 µM

From PubChem BioAssay (NCATS)
